Results on 23 compounds are retold here after PubChem BioAssay (Tox21).

Assay [1] is described as follows: A CellTox Green Cytotoxicity Assay to monitor cytotoxicity in HEK293 cells - 40 hour (AID 1224871). Also: nearly all actives have a fitted effect of over 45% in size. Also: potency is read from the fitted curve at half-maximal effect. An outline of the steps: (§1)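 Read-out: fluorescence of a cell-impermeant cyanine dye staining DNA of dead cells, proportional to cytotoxicity. HEK293, 600 cells/well with reagent, compound (23 nL DMSO) added after 5 h; reads at 0, 8, 16, 24, 32, 40 h.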
Assay [2] can be described thus: qHTS RealTime-Glo MT Cell Viability Assay in HEK293 cells - 16 hour (AID 1224872). Also: top concentration of the series differs between compounds; nearly all actives have a fitted effect of over 50% in size. The gist of the method:
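Cells + reagent dispensed (600 cells/well, HEK293) → 5 h at 37 C/5% CO2 → 23 nL compound in DMSO pinned → 40 h at 37 C → luminescence read at 0, 8, 16, 24, 32, 40 h.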

Assay [3] in a line: qHTS RealTime-Glo MT Cell Viability Assay in HepG2 cells - 8 hour (AID 1224873). Also: nearly all actives have a fitted effect of over 55% in size. An outline of the steps: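 HepG2 cells (600/well) mixed with RealTime-Glo MT reagent, settled 5 h at 37 C/5% CO2 before compound addition. Nonlytic NanoLuc luminescence from viable-cell prosubstrate reduction read repeatedly during 40 h treatment at 37 C.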
Assay [4] in a line: qHTS RealTime-Glo MT Cell Viability Assay in HEK293 cells - 40 hour (AID 1224874). Also: nearly all actives have a fitted effect of over 50% in size. Conditions: RealTime-Glo luminescence; max response: stronger effect = lower value. The gist of the method:
(§2)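 Luminescence readout at each listed time point; HEK293, 600 cells/well, RealTime-Glo MT reagent added with cells; compounds pinned (23 nL in DMSO) after 5 h at 37 C; continuous culture at 37 C.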
In general terms: qHTS replaces the single test concentration by a dilution series.

The nature of assay [5]: A CellTox Green Cytotoxicity Assay to monitor cytotoxicity in HEK293 cells - 24 hour (AID 1224875). Also: series mostly up to about 77 µM; nearly all actives have a fitted effect of over 45% in size. An outline of the steps: as §1
Assay [6] in a line: A CellTox Green Cytotoxicity Assay to monitor cytotoxicity in HepG2 cells - 16 hour (AID 1224876). Also: nearly all actives have a fitted effect of over 45% in size. An outline of the steps: (§3)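 HepG2, 600 cells/well premixed w/ CellTox Green; 5 h settle, 37 C/5% CO2; pintool cpd add (DMSO); 37 C, 40 h; fluorescence read at 0, 8, 16, 24, 32, 40 h.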
Assay [7] can be described thus: qHTS RealTime-Glo MT Cell Viability Assay in HepG2 cells - 32 hour (AID 1224877). Also: nearly all actives have a fitted effect of over 55% in size. Also: potency is read from the fitted curve at half-maximal effect. An outline of the steps:
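Real-time, nonlytic viability: 600 HepG2 cells/well mixed with NanoLuc enzyme plus prosubstrate; 5 h settle, compound (DMSO) added by pintool; luminescence monitored over 40 h at 37 C.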

Assay [8] can be described thus: A CellTox Green Cytotoxicity Assay to monitor cytotoxicity in HepG2 cells - 24 hour (AID 1224878). Also: nearly all actives have a fitted effect of over 45% in size. The gist of the method: as §3
Assay [9] is described as follows: A CellTox Green Cytotoxicity Assay to monitor cytotoxicity in HepG2 cells - 40 hour (AID 1224879). Also: nearly all actives have a fitted effect of over 40% in size. The gist of the method:
as §3

The nature of assay [10]: qHTS RealTime-Glo MT Cell Viability Assay in HEK293 cells - 0 hour (AID 1224880). An outline of the steps: as §2

Inconclusive results are not listed. Values without a mark were called inactive. Active and inactive are the calls of the source. Calls follow the shape of the dose curve; as a rule, active = well fitted curve in the direction sought with a large enough effect in the repeat runs; inconclusive = weak or mixed curves; inactive = no such curve, though single readings can be large; an effect the other way counts as inactive or inconclusive. Where a SMILES comes first, the peptide text is derived from it. [ ]: non-standard residue; d: D form. pGlu = O=C1CC[C@@H](C(=O)O)N1
% is scaled to controls: 0 for no effect and ±100 for the full control effect.

`O=Cc1cccc(Br)c1`: the Potency result in assay [1], in assay [2], in [7], in assay [9] and in [10] was “inactive” in each case. Besides, the compound was classed as inactive in assay [3], in [5], in assay [6] and in assay [8]. In assay [4], the max response was 4.64%.
As to `CCCC(C)C(=O)OCC` (configuration not stated), the Potency entry in assay [1], in assay [2], in assay [7], in assay [9] and in [10] was “inactive” each time. Moreover, the compound was called inactive in assay [3], in assay [5], in [6] and in assay [8]. The max response in assay [4] is -2.71%.
For `Cc1onc(-c2c(Cl)cccc2Cl)c1C(=O)Cl`, the Potency entry in [1], in assay [2], in assay [7], in assay [9] and in assay [10] was “inactive” throughout. In addition, the compound was classed as inactive in assay [3], in [5], in assay [6] and in assay [8]. For the same compound, the max response in [4] was 2.75%.
In the case of `CC(C(=O)O)c1cccc(Oc2ccccc2)c1` (configuration not stated), the Potency entry in assay [1], in assay [2], in assay [7], in assay [9] and in [10] was “inactive” each time. Besides, the compound was called inactive in [3], in [5], in assay [6] and in assay [8]. Also, the max response in assay [4] is -2.21%.
Turning to `Nc1c2c(nc3c1CCC3)CCCC2`, the Potency entry in assay [1], in [2], in assay [7], in assay [9] and in assay [10] was “inactive” in each case. The compound was called inactive in assay [3], in assay [5], in assay [6] and in assay [8]. Moreover, the max response in assay [4] is 0.303%.
With `NC(=O)Cc1cccc2ccccc12`, the Potency result in assay [1], in assay [2], in assay [7], in [9] and in [10] was “inactive” throughout. Besides, the compound was classed as inactive in assay [3], in assay [5], in assay [6] and in assay [8]. In addition, the max response in assay [4] is 2.56%.
Consider `CCNC(=O)[C@@H]1CCCN1C(=O)[C@H](CCCN=C(N)N)NC(=O)[C@H](CC(C)C)NC(=O)CNC(=O)[C@H](Cc1ccc(O)cc1)NC(=O)[C@H](CO)NC(=O)[C@H](Cc1c[nH]c2ccccc12)NC(=O)[C@H](Cc1cnc[nH]1)NC(=O)[C@@H]1CCC(=O)N1` ([pGlu]HWSYGLRP-NHEt), for which the Potency entry in [1], in [2], in assay [7], in assay [9] and in assay [10] was “inactive” each time. For the same compound, the result in assay [3], in assay [5], in assay [6] and in [8] was inactive. The max response in assay [4] was 7.73%.
In the case of `COc1cccc(OC)c1C(=O)N[C@@H]1C(=O)N2[C@@H]1SC(C)(C)[C@@H]2C(=O)O`, the Potency entry in assay [1], in assay [2], in [7], in assay [9] and in assay [10] was “inactive” throughout. The compound was classed as inactive in [3], in [5], in assay [6] and in assay [8]. In [4], the max response was 4.53%.
In the case of `CN1CCC(=C2c3ccccc3CCc3cccnc32)CC1`, the Potency result in [1], in [2], in assay [7], in assay [9] and in [10] was “inactive” each time. Also, the outcome in assay [3], in assay [5], in assay [6] and in [8] was inactive. In addition, the max response in assay [4] was -11%.
Take `OCCCCCO`: the Potency result in [1], in [2], in assay [7], in [9] and in assay [10] was “inactive” each time. The call in assay [3], in assay [5], in assay [6] and in assay [8] was inactive. The max response in [4] is 4.41%.
With `CC(C)C[C@@H](N)C(=O)O`, the cytotoxicity increase in assay [1] was -2.15% [at 15.8 µM]; in assay [6], -14.3% [at 15.8 µM]. Further, the figures for the activity change, negative = cytotoxicity in assay [2] and in assay [10] were 5.2% [at 15.8 µM] and 5.62% [at 15.8 µM], respectively. In assay [3], the viability change, negative = cytotoxic was 0.12% [at 15.8 µM]. Further, the max response in assay [4] was 5.97%. For the same compound, the activity change in assay [5] is -2.57% [at 15.8 µM]. For the same compound, the activity change, negative = cytotoxic in assay [7] was 4.67% [at 15.8 µM]. For the same compound, the cytotoxicity in assay [8] was -14.3% [at 15.8 µM].
With `CCO[Si](OCC)(OCC)c1ccccc1`, the Potency result in [1], in assay [2], in [7], in assay [9] and in assay [10] was “inactive” in each case. The result in assay [3], in [5], in [6] and in assay [8] was inactive. For the same compound, in assay [4], the max response is 10.1%.
In the case of `CC1(C)OC[C@@H](COC(=O)CCc2ccc(OC[C@@H](O)CNCCNC(=O)N3CCOCC3)cc2)O1`, the Potency result in assay [1], in assay [2], in assay [7], in [9] and in assay [10] was “inactive” in each case. Moreover, the result in assay [3], in assay [5], in [6] and in assay [8] was inactive. Besides, in assay [4], the max response was 4.31%.
Regarding `CC(=O)Oc1cccc(C)c1`, the Potency result in assay [1], in assay [2], in [7] and in [10] was “inactive” throughout. The call in assay [3], in assay [5], in [6] and in assay [8] was inactive. Further, the max response in [4] is 2.59%.
`COc1cc(C(=O)NCc2ccc(OCCN(C)C)cc2)cc(OC)c1OC`: the Potency result in [1], in assay [2], in assay [7], in [9] and in assay [10] was “inactive” throughout. The result in assay [3], in assay [5], in [6] and in assay [8] was inactive. Also, the max response in [4] is -23.7%.
Consider `C=COC(=O)C(C)(CC)CCC(C)C` (configuration not stated), for which the Potency result in assay [1], in assay [2], in [7], in assay [9] and in [10] was “inactive” throughout. Besides, the result in assay [3], in assay [5], in assay [6] and in assay [8] was inactive. The max response in assay [4] was 0.193%.
In the case of `CO[C@@]1(NC(=O)CSC[C@@H](N)C(=O)O)C(=O)N2C(C(=O)O)=C(CSc3nnnn3C)CS[C@@H]21`, the Potency entry in assay [1], in [2], in assay [7], in assay [9] and in [10] was “inactive” in each case. The call in assay [3], in [5], in assay [6] and in [8] was inactive. Further, the max response in [4] is -2.75%.
Regarding `COc1ccc2cc1Oc1cc3c(cc1OC)CC[N+](C)(C)[C@H]3Cc1ccc(cc1)Oc1c(OC)c(OC)cc3c1[C@@H](C2)[N+](C)(C)CC3`, the Potency entry in [1], in [2], in assay [9] and in assay [10] was “inactive” in each case. Besides, the compound was classed as inactive in [3], in assay [5], in assay [6] and in assay [8]. In assay [4], the max response is -3.12%. The Potency in [7] is 21.3 µM (active).
Regarding `c1ccc(Cc2ccccc2)cc1`, the Potency in assay [1] is 34.7 µM (active). Also, the Potency entry in assay [2], in assay [7] and in [10] was “inactive” in each case. The compound was called inactive in [3], in [5], in assay [6] and in assay [8]. In addition, the max response in [4] was -0.7%.
As for `CC(CO)(CO)[N+](=O)[O-]`, the Potency entry in assay [1], in [2], in assay [7], in [9] and in assay [10] was “inactive” in each case. Besides, the result in assay [3], in [5], in [6] and in assay [8] was inactive. In addition, the max response in assay [4] is 3.85%.
Turning to `FB(F)F`, the Potency entry in assay [1], in assay [2], in [7], in assay [9] and in assay [10] was “inactive” throughout. For the same compound, the compound was classed as inactive in assay [3], in assay [5], in assay [6] and in [8]. In addition, the max response in assay [4] was -1.41%.
Turning to `CCCCCCC#CC(=O)OC`, the Potency entry in assay [1], in assay [2], in assay [7], in assay [9] and in assay [10] was “inactive” throughout. For the same compound, the compound was classed as inactive in assay [3], in [5], in [6] and in assay [8]. Also, in assay [4], the max response was 11.4%.
As to `CCCCN1C=CN(C)C1`, the cytotoxicity increase in assay [1] is -12.1% [at 15.8 µM]; in assay [6], -14.5% [at 15.8 µM]; in assay [9], -22.4% [at 15.8 µM]. Further, the results for the activity change, negative = cytotoxicity in assay [2] and in assay [10] were 5.82% [at 15.8 µM] and 0.0716% [at 15.8 µM], respectively. The viability change, negative = cytotoxic in assay [3] was 2.13% [at 15.8 µM]. Also, the max response in assay [4] was 9.09%. Moreover, the activity change in [5] is -7.42% [at 15.8 µM]. The activity change, negative = cytotoxic in [7] is -0.21% [at 15.8 µM]. Further, the cytotoxicity in assay [8] was -16.6% [at 15.8 µM].
